Compound activity as filed in PubChem BioAssay.
Hits are enriched below; roughly 8.1% of the tested compounds scored in any of these assays.
SW480 rereplic = DNA re-replication induction in SW480 cells. SW480 DNA re-replication, Hoechst DNA content imaging, 48 h. AID 624297. 340,000 compounds, 1.8% hits. Potency, µM (top dose mostly 46.1 µM), for the others: top-dose re-replication activation, most hits filed as activators; note: % of control where 0% means no effect; nearly all actives have a fitted effect of over 55% in size
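Image-based read-out: total Hoechst fluorescence of nuclei (405 nm excitation, 500-530 nm emission), with hits raising the fraction of high-intensity nuclei. SW480 colon cells incubated 48 hr with compounds at 37 C.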
KB-V1 cytotox = KB-V1 MDR subline cytotoxicity | AID 1347076 | KB-V1 MDR cells viability, CellTiter-Glo, 72 h | Potency, µM (series often up to 46.1 µM), hits mostly cytotoxic | 400,000 compounds, 3.4% hits; note: % is set by controls: 0 for no effect and ±100 for the full control effect; nearly all actives have a fitted effect of over 60% in size
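Luminescent ATP read-out (CellTiter-Glo, 10 min) measures survival of drug-selected KB-V1 MDR cells after 72 h, 37 degrees C compound exposure. Medium: phenol-red-free DMEM, 10% FBS. Values from fitted concentration-response curves.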
ELG1 DNA repair = blocks ELG1-dependent DNA repair in HEK293T cells; Potency, µM (top dose mostly 46.1 µM), without a hit: at the highest dose activity change, negative = inhibition, most hits filed as inhibitors; HEK293T ELG1-luciferase reporter, luminescence, 16 h; DNA damage induced by 5-fluorouridine; 330,000 compounds, 2.3% hits; note: % is set by controls: 0 for no effect and ±100 for the full control effect; nearly all actives have a fitted effect of over 55% in size
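Luminescence from the luciferase reporter, measured 30 min after ONE-Glo reagent at room temperature, was the read-out. Beforehand, 2,000 cells per well were exposed for 16 hr at 37 °C to 5-fluorouridine together with compound or vehicle.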
MCF10A rereplic = DNA re-replication induction in MCF 10a cells; MCF 10A DNA re-replication, Hoechst nuclear intensity, 48 h; Potency, µM (doses to about 46.1 µM), without a hit: top-dose activity, positive = re-replication, usual class: activators; 350,000 compounds, 2.9% hits; note: % of control where 0% means no effect; nearly all actives have a fitted effect of over 50% in size
KB-3-1 tox = KB-3-1 parental cell cytotoxicity. KB-3-1 viability, CellTiter-Glo ATP luminescence, 72 h. Potency, µM (highest dose often 46.1 µM), actives largely listed as cytotoxic. 400,000 compounds, 1.4% hits. AID 1347075; note: % is set by controls: 0 for no effect and ±100 for the full control effect; nearly all actives have a fitted effect of over 60% in size
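Parental KB-3-1 viability, qHTS format: 72 h compound exposure, 37 °C; CellTiter-Glo; media-only wells and DMSO plates as controls; concentration-effect fits on corrected data.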
* marks the source's active call; other numbers are inactive results; i = inactive; ? = inconclusive; . = no result given; [ ] = dose if it differs, or a comment. Calls come from the whole dose curve; as a rule, active = well fitted curve in the direction sought with a large enough effect; inconclusive = small, poorly fitted or top-dose-only effect, or another doubt; inactive = no such curve, though single readings can be large; an effect the other way counts as inactive or inconclusive. Potency is the fitted concentration of half-maximal effect.

SMILES | SW480 rereplic | KB-V1 cytotox | ELG1 DNA repair | MCF10A rereplic | KB-3-1 tox
CC(OC(=O)c1cc2sccc2n1C)C(=O)NCc1ccc(F)cc1 (stereo not given) | -2% | ? | -29% | 11% | i
C/C(N)=C(/C#N)C(=O)COC(=O)[C@@H](NC(=O)c1ccccc1Cl)C(C)C | -56% | i | 2% | 2.1µM* | i
Clc1cccc(-c2nc3c4ccccc4ccn3c2Cc2ccsc2)c1 | . | i | . | . | i
COc1cc2c3c(c1)C(C)CC(C)(C)N3C(=O)C2=O (stereo not given) | ? | ? | 2% | ? | i
COc1ccc(OCC(O)CNC(=O)c2ccc(Br)cc2)cc1 (stereo not given) | -1% | 4.1µM* | -16% | 0% | i
CC1CCc2c(sc(NC(=O)c3cccs3)c2C(=O)O)C1 (stereo not given) | -9% | i | 38% | ? | 10µM*
C/C(COc1ccccc1)=N\NC(=O)c1nnn(-c2nonc2N)c1CSc1ccc(C)cc1 | . | ? | . | . | i
CC(=O)Nc1ccc(NC(=O)COC(=O)c2c3c(nc4ccccc24)CCN(Cc2ccccc2)C3)cc1 | 13% | i | 2.3µM* | ? | i
O=S(=O)(Nc1cccnc1)c1ccc(F)cc1 | 0% | i | 12% | 2% | i
COc1ccc(-c2oc3ccccc3c2C#Cc2cncn2C)cc1 | ? | ? | ? | 18µM* | i
O=C(Nc1ccc2c(c1)OCO2)C1CC(c2ccc(Cl)cc2)=NO1 (stereo not given) | 2% | i | 1% | 3% | i
CCOC(=O)CSc1nc2c(sc(=S)n2-c2ccccc2)c(=O)[nH]1 | -5% | i | -3% | 6% | i
CC(C)Oc1ccccc1NC(=O)CSc1nc2ccccc2c(=O)n1C | -3% | i | ? | 12% | ?
O=C(NCC1CCCO1)C1c2ccccc2C(=O)N1C1CCCCCCC1 (stereo not given) | 9% | 7.3µM* | -1% | 17% | i
Cc1cc(C)c2[nH]c(=O)c(CN(CC3CCCO3)C(=S)NCc3ccco3)cc2c1 (stereo not given) | -2% | i | -22% | -1% | i
CCN(CC)S(=O)(=O)c1cccc(-c2nnc(SCCOc3ccccc3C)o2)c1 | 0% | ? | ? | ? | i
CCc1nnc2sc(-c3ccc(NC(=O)c4ccc5c(c4)OCCO5)cc3)nn12 | 0% | i | 5.8µM* | -6% | i
Nc1ncnc2c1[nH]c(=S)n2C1OC(CO)C(O)C1O (stereo not given) | . | i | . | . | i
CC(=O)c1ccc(NC(=O)CSc2nc(=O)n(Cc3ccncc3)c3c2CCC3)cc1 | . | i | . | . | i
Cc1ccc(-c2noc(CCC(=O)Nc3ccccc3C)n2)cc1 | -1% | 16µM* | -19% | 36% | i
Cc1ccc(NC(=S)Nc2ccc(OC(F)F)c(Cl)c2)cc1Cl | 1% | 21µM* | -5% | ? | 21µM*
COC(=O)[C@@]12C[C@@H](CC(=O)N3CCN(C(=O)c4ccco4)CC3)C(=O)N(Cc3cccc4ccccc34)C1=CCC(C)(C)C2 | . | 23µM* | . | . | ?
Cc1cccc2nc(CSc3nc4ccc([N+](=O)[O-])cc4[nH]3)c(Br)n12 | 17% | 12µM* | ? | 1% | ?
Cn1cnc2c(NCc3ccco3)ncnc21 | -44% | i | -10% | 36% | i
CCOC(=O)CN1C(=O)N[C@@H](c2cccc(F)c2)C(C(=O)OC)=C1C | 19% | ? | . | 15% | i
SMILES | SW480 rereplic | KB-V1 cytotox | ELG1 DNA repair | MCF10A rereplic | KB-3-1 tox
O=[N+]([O-])c1ccc(-c2n(-c3ccccn3)c3ccccc3[n+]2-c2ccccn2)cc1 | -70% | i | ? | 21% | i
CCOC(=O)c1sc(NC(=O)c2cc(-c3ccccc3)nc3ccccc23)c(C#N)c1C | 0% | ? | ? | 2.6µM* | 15µM*
CC[C@@H]1CC=C[C@H]2[C@H]1C(=O)N(Cc1ccccc1)[C@H]2c1ccoc1 | 2%[9.22 µM] | ? | -16% | 8.2µM* | 15µM*
O=C(CCc1ccccc1)NCC1(c2ccccc2)CCCC1 | 1% | i | ? | 8% | i
CCCCOCCCNC(=S)Nc1ccc(S(=O)(=O)N2CCOCC2)cc1 | 63% | 18µM* | ? | 20% | ?
COc1ccc(C2CC(=O)c3c([nH]c(C(=O)OC4CCCCCC4)c3C)C2)cc1 (stereo not given) | . | i | . | . | i
Cc1[nH]c(N=Nc2ccccc2)nc1N=Nc1ccccc1 | 7.3µM* | ? | ? | ? | 18µM*
COc1ccc2[nH]c3c(=O)n(N)c(C)nc3c2c1 | . | i | -11% | -4% | i
Cc1ccc2nc(-c3cccc(Br)c3)cc(C(=O)NCC3CCCO3)c2c1 (stereo not given) | 21% | i | ? | 26µM* | i
CCNC(=S)/C(=C(/[O-])c1ccc([N+](=O)[O-])cc1)[n+]1ccccc1 | -5% | i | 6% | -7% | i
CC(C)(C)c1ccc(C(=O)NCc2nnc(SCC(=O)N3CCCC3)o2)cc1 | . | i | . | . | i
Cc1cc(C(=O)CSc2nnnn2C)c(C)n1-c1ccc2c(c1)OCCO2 | 4% | 21µM* | ? | ? | i
CCOC(=O)c1oc2ccc(CNC3CCCCC3)c(Cl)c2c1C | ? | i | -10% | 16µM* | i
Cc1[nH]c2ccccc2c1/C=C/C(=O)c1ccccc1 | 18µM* | ? | ? | 21µM* | ?
O=C(c1ccccc1F)N1CCN(Cc2cccc(Cl)c2)CC1 | 0% | 21µM* | ? | 0% | i
COc1ccc(NC(=O)c2ccc(Cn3cc(Cl)cn3)cc2)cc1 | 0% | i | 3% | -2% | i
Cn1cnc(S(=O)(=O)N2CCCCC2c2cc(C(=O)NCc3ccc(F)cc3)no2)c1 (stereo not given) | . | i | . | . | i
COc1cccc(OC)c1-c1cc(CCCc2cc(-c3c(OC)cccc3OC)nc3ccccc23)c2ccccc2n1 | . | ? | . | . | i
c1ccc(-c2nc(N3CCOCC3)c3ccccc3n2)nc1 | ? | ? | 16µM* | ? | i
Cc1[nH]c2ccccc2c1C(=O)CSc1nc2cc(S(=O)(=O)N3CCCCC3)ccc2o1 | 10% | i | 15µM* | 18% | ?
COc1ccc(NC(=O)COC(=O)C23CC4CC(CC(NC(C)=O)(C4)C2)C3)cc1S(=O)(=O)N1CCOCC1 | -3% | i | -5% | -2% | i
O=c1oc2cc(O)ccc2cc1S(=O)(=O)c1ccccc1 | 2% | ? | ? | 2.6µM* | i
CC(=O)c1c(C)[nH]c(C(=O)Nc2nc(-c3ccc(Cl)cc3)cs2)c1C | -9% | ? | ? | 23µM* | ?
